# Laboratory results from the supplement of paper PMC9262897, “Low-cost anti-mycobacterial drug discovery using engineered E. coli” (Nature Communications, 2022).
# Counter-ions that a name gives are not always drawn. ± gives the standard deviation of the averaged measurements.
# Tested on: E. coli TESEC Mtb Asd
# Assay: growth (OD600 after 10 h); higher = more growth (less inhibition)
# Settings: arabinose induction (level): Low; compound 0.1 mM; raw OD600 reference: median of DMSO wells 0.417, cell-free background 0.041
# Experimental: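 TESEC E. coli strains in which the native enzyme is deleted and replaced by arabinose-inducible Mtb Asd, DapB, CysH or TrpD, each grown in its selective medium. Strains were screened against the Prestwick library at 0.1 mM and 1% DMSO in 384-well format at low and high arabinose induction. Growth is read as OD600 after 10 h in triplicate.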
row,Compound,growth
1,O=C1[C@H]2CCCC[C@H]2C(=O)N1CCCCN1CCN(c2nsc3ccccc23)CC1 [Perospirone],0.369 ± 0.015
2,CN1CCCC(CC2c3ccccc3Sc3ccccc32)C1 (stereo not drawn) [Metixene hydrochloride],0.053 ± 0.0011
3,C[C@H]1O[C@H](O[C@H]2[C@H](O)[C@@H](O)[C@@H](O[C@@H]([C@H](O)[C@@H](O)C=O)[C@H](O)CO)O[C@@H]2CO)[C@H](O)[C@@H](O)[C@@H]1N[C@H]1C=C(CO)[C@@H](O)[C@H](O)[C@H]1O [Acarbose],0.476 ± 0.036
4,O=C(Oc1cccc2cccnc12)c1ccccc1 [Benzoxiquine],0.289 ± 0.017
5,O=P(O)(O)C(O)(Cn1ccnc1)P(=O)(O)O [Zoledronic acid hydrate],0.357 ± 0.034
6,Clc1ccc(COC(Cn2ccnc2)c2ccc(Cl)cc2Cl)c(Cl)c1 (stereo not drawn) [Miconazole],0.0481 ± 0.0013
7,CC[N+](CC)(CC)CCC(O)(c1ccccc1)C1CCCCC1 (stereo not drawn) [Tridihexethyl chloride],0.369 ± 0.085
8,COc1ccc(-c2ccc3cc(C(=O)O)ccc3c2)cc1C12CC3CC(CC(C3)C1)C2 [Adapalene],0.298 ± 0.079
9,CC1=Nc2ccc(Cl)cc2S(=O)(=O)N1 [Diazoxide],0.412 ± 0.032
10,COCCCOc1ccnc(C[S+]([O-])c2nc3ccccc3[nH]2)c1C (stereo not drawn) [Rabeprazole Sodium salt],0.371 ± 0.01
11,O=C(O)c1cc(/N=N/c2ccc(S(=O)(=O)Nc3ccccn3)cc2)ccc1O [Sulfasalazine],0.363 ± 0.054
12,"Cc1c(O)c(=O)n(-c2ccccc2)n1C [Antipyrine, 4-hydroxy]",0.375 ± 0.01
13,C[C@]12C[C@H](O)[C@H]3[C@@H](CCC4=CC(=O)CC[C@@]43C)[C@@H]1CC[C@@H]2C(=O)CO [Corticosterone],0.268 ± 0.055
14,CC(CN(C)C)CN1c2ccccc2Sc2ccccc21 (stereo not drawn) [Trimeprazine tartrate],0.323 ± 0.07
15,C[C@@H]1C[C@H]2[C@@H]3C[C@H](F)C4=CC(=O)C=C[C@]4(C)[C@@]3(F)[C@@H](O)C[C@]2(C)[C@@]1(O)C(=O)COC(=O)C(C)(C)C [Flumethasone pivalate],0.319 ± 0.066
16,COc1cc(C)c(/C=C/C(C)=C/C=C/C(C)=C/C(=O)O)c(C)c1C [Acitretin],0.145 ± 0.0072
17,CC(=O)OCC1=C(C(=O)O)N2C(=O)[C@@H](NC(=O)Cc3cccs3)[C@H]2SC1 [Cephalothin sodium salt],0.421 ± 0.058
18,"CC(C)NCC(O)c1ccc(O)c(O)c1 (single isomer, unassigned; (+)) [(+)-Isoproterenol (+)-bitartrate salt]",0.468 ± 0.034
19,CCC1(c2ccccc2)C(=O)NCNC1=O [Primidone],0.463 ± 0.043
20,CC(C)(C)C(=O)OCOC(=O)[C@@H]1N2C(=O)[C@@H](/N=C/N3CCCCCC3)[C@H]2SC1(C)C [Pivmecillinam hydrochloride],0.363 ± 0.022
21,CC(C)N1CCN(c2ccc(OCC3COC(Cn4cncn4)(c4ccc(Cl)cc4Cl)O3)cc2)CC1 (stereo not drawn) [Terconazole],0.397 ± 0.14
22,Cc1cc(C(C)(C)C)c(O)c(C)c1CC1=NCCN1 [Oxymetazoline hydrochloride],0.416 ± 0.035
23,Cc1ccc(O)c([C@H](CCN(C(C)C)C(C)C)c2ccccc2)c1 [Tolterodine tartrate],0.38 ± 0.025
24,CN1CCCN(C(c2ccccc2)c2ccc(Cl)cc2)CC1 (stereo not drawn) [Homochlorcyclizine dihydrochloride],0.152 ± 0.015
25,NC[C@H]1CC[C@H](C(=O)O)CC1 [Tranexamic acid],0.446 ± 0.026
26,Cc1cc(-c2ccccc2)nnc1NCCN1CCOCC1 [Minaprine dihydrochloride],0.342 ± 0.074
27,COc1ccc(C[C@@H]2c3cc(OC)c(OC)cc3CC[N@+]2(C)CCC(=O)OCCCCCOC(=O)CC[N@@+]2(C)CCc3cc(OC)c(OC)cc3[C@H]2Cc2ccc(OC)c(OC)c2)cc1OC [Cisatracurium besylate],0.414 ± 0.032
28,N#Cc1cc(NC(=O)C(=O)O)c(Cl)c(NC(=O)C(=O)O)c1 [Lodoxamide],0.366 ± 0.035
